Reference: PubChem BioAssay (NCATS)
Results filed as inconclusive are left out. Activity calls are given as the source filed them. The call rests on the fitted dose curve; in most records, active means well fitted curve in the direction sought with a large enough effect; inconclusive means small, poorly fitted or top-dose-only effect, or another doubt; inactive means no such curve, though single readings can be large; an effect the other way counts as inactive or inconclusive.

Columns and labels:
[1] = biological target: Rap guanine nucleotide exchange factor 3 (Homo sapiens) (UniProt O95398); assay: Confirmatory qHTS for agonist of cAMP-regulated guanine nucleotide exchange factor 3 (EPAC1) (AID 1645881);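 further: EPAC1 catalysed release of BODIPY-GDP from Rap1B seen as fluorescence loss; 100% = effect of cAMP agonist control; nearly all actives have a fitted effect of over 75% in size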
[2] = biological target: Rap guanine nucleotide exchange factor 4 (Homo sapiens) (UniProt Q8WZA2); assay: Confirmatory qHTS for agonist of cAMP-regulated guanine nucleotide exchange factor 4 (EPAC2) (AID 1645884);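 further: nucleotide exchange releases bodipy-GDP from Rap1 and this lowers its fluorescence; on the % scale 0 is the no-effect control and ±100 the full control effect; nearly all actives have a fitted effect of over 65% in size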
[3] = biological target: Rap guanine nucleotide exchange factor 3 (Homo sapiens) (UniProt O95398); assay: Counterscreen qHTS for antagonist of cAMP-regulated guanine nucleotide exchange factor 3 (EPAC1) (AID 1645888);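 further: fluorescence loss as bound BODIPY-GDP is released from Rap1B; % of control where 0% means no effect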
How it was run: (§1)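 Rap1B–BODIPY-GDP (250 nM) with 50 uM GDP; compounds pin-transferred to 9.74 nM–152 uM final (activator) or from 7.32 nM upwards (inhibitor). Fluorescence Ex/Em 480/540 nm read at 5 and 30 min, then after adding cAMP or buffer, at room temperature.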

[4] = biological target: Rap guanine nucleotide exchange factor 3 (Homo sapiens) (UniProt O95398); assay: Counterscreen qHTS for agonist of cAMP-regulated guanine nucleotide exchange factor 3 (EPAC1) (AID 1645889); further: nearly all actives have a fitted effect of over 40% in size; further: potency means the concentration at half of the fitted maximal effect; on activation: % of control where 0% means no effect
How it was run: as §1

Sequence of Rap guanine nucleotide exchange factor 3 (Homo sapiens) (O95398 whole entry, looked up): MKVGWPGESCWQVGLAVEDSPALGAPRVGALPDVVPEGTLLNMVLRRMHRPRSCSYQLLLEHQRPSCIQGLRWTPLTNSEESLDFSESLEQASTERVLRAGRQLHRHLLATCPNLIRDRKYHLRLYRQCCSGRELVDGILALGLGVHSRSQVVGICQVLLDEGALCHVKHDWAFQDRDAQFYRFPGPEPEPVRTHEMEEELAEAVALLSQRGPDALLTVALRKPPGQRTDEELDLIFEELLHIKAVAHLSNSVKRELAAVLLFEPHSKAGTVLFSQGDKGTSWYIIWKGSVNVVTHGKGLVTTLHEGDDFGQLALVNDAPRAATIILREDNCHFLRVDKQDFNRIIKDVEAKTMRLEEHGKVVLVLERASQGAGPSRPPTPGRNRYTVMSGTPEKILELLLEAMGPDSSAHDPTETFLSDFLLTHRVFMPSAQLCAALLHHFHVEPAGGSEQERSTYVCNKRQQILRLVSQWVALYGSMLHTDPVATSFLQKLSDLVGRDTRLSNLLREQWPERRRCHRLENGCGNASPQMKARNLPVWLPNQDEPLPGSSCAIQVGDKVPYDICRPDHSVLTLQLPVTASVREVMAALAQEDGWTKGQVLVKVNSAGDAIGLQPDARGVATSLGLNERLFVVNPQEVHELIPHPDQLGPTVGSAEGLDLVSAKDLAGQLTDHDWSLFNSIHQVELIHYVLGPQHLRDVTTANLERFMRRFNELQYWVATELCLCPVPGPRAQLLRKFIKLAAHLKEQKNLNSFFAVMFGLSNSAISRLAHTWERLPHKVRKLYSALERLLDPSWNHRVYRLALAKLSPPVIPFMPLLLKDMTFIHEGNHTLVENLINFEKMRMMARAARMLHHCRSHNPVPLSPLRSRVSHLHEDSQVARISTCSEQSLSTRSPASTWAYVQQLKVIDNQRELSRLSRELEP
Sequence of Rap guanine nucleotide exchange factor 4 (Homo sapiens) (Q8WZA2 whole entry, looked up): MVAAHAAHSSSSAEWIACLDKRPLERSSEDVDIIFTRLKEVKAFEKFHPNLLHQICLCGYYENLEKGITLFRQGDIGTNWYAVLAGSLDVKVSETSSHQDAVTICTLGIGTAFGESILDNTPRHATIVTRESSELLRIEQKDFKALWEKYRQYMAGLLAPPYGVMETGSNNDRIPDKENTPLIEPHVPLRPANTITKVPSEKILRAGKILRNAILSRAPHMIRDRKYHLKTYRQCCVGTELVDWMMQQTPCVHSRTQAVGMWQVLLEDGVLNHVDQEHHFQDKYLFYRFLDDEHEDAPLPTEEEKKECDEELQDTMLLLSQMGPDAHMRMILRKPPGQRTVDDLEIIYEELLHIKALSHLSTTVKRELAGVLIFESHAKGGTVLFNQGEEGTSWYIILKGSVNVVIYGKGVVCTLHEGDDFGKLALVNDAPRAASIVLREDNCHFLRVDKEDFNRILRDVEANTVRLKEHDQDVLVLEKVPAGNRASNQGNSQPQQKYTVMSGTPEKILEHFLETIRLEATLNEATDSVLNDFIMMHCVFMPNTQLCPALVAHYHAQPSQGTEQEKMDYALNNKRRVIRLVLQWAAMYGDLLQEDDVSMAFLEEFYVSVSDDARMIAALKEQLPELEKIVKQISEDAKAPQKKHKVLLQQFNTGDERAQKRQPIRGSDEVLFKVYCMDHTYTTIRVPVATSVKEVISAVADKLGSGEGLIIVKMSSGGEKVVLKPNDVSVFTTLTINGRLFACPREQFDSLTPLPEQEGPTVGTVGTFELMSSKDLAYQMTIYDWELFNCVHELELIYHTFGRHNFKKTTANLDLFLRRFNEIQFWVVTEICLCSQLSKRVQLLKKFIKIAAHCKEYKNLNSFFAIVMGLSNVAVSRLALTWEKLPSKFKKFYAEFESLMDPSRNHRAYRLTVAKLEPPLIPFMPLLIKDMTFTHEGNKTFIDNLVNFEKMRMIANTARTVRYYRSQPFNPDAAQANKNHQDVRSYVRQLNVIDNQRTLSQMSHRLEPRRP

Oc1ccc(NCc2ccccc2OCc2ccccc2Cl)cc1
inactive: Potency [1] | Potency [2] | Potency [3]

CCc1noc(C)c1C(=O)Nc1nc2c(C)cc(C)cc2s1
inactive: Potency [1] | Potency [2] | Potency [3]

O=C(O)c1ccc(N=N/C(=N\Nc2ccc(C(=O)O)cc2)c2ccccc2)cc1
inactive: Potency [1] | activation [2] -13% [at 17.1 µM, percent relative to cAMP agonist control] | activity change, negative = inhibition [3] -1.23% [at 30.8 µM]

Cc1ccc(S(=O)(=O)N2CCN(c3ncnc4sccc34)CC2)cc1C
inactive: Potency [1] | Potency [2] | Potency [3]

O=C(CN1C(=O)/C(=C2/SC(=S)N(CCS(=O)(=O)O)C2=O)c2ccccc21)Nc1cccc(Br)c1
inactive: Potency [1] | Potency [2] | Potency [3]

C=C(C)Cn1c(C)cc(C)c(S(=O)(=O)c2ccc(C)cc2)c1=O
inactive: Potency [1] | Potency [2] | Potency [3]

Cc1ccc(-c2ccc(CN3C(C(C)C)C(=O)N(Cc4cn(CCC5OCCO5)nn4)CCS3(=O)=O)cc2)c(C)c1 (centres undefined)
inactive: Potency [1] | Potency [2] | Potency [3]

CCOC1=C2[C@@H](CN(S(=O)(=O)c3ccc(C)cc3)[C@H]2c2ccccc2Cl)[C@H]2C(=O)NC(=O)[C@H]2C1
inactive: Potency [1] | Potency [2] | Potency [3]

Cc1nc2c(OCc3ccc(C(F)(F)F)cc3)cccn2c1N(C)Cc1cccs1
inactive: Potency [1] | Potency [2] | Potency [3]

COCCCNC(=O)c1ccc2c3c(onc13)-c1ccccc1C2=O
inactive: Potency [1] | Potency [2] | Potency [3]

Clc1cccc(-c2nc3ccc(Cl)cn3c2Cc2ccsc2)c1
inactive: Potency [1] | Potency [2] | Potency [3]

CC(=O)C1=CCC(c2ccccc2Cl)N(S(=O)(=O)c2ccc(C)cc2)C1 (centres undefined)
inactive: Potency [1] | Potency [2] | Potency [3]

CC(=O)NC(c1ccc(Cl)cc1Cl)c1ccc2cccnc2c1O (centres undefined)
inactive: Potency [1] | Potency [2] | Potency [3]

CCCCn1nnnc1C(c1cc2ccccc2o1)N1CCN(c2ncccc2C#N)CC1 (centres undefined)
inactive: Potency [1] | activation [2] 8.35% [at 17.1 µM, percent relative to cAMP agonist control] | activity change, negative = inhibition [3] -7.87% [at 30.8 µM]

O=C(O)c1cc(N/N=C/C=C/c2ccccc2)ccc1Cl
inactive: Potency [1] | Potency [2] | Potency [3] | Potency [4]

COc1ccc(-c2nn3c(-c4cccc(C)c4)nnc3s2)cc1OC
inactive: Potency [1] | Potency [2] | Potency [3]

COc1ccc(-c2sc3ccc(OC)cc3c2C#CCCO)cc1
inactive: Potency [1] | Potency [2] | Potency [3]

CC(C)n1nccc1N(Cc1ccc(Cl)cc1)S(=O)(=O)c1ccccc1
inactive: Potency [1] | Potency [2] | Potency [3]

O=C(NC1CC1)C1CCN(S(=O)(=O)c2cc([N+](=O)[O-])ccc2Cl)CC1
inactive: Potency [1] | Potency [2] | Potency [3]

COc1cc(NC(=O)c2ccccc2NS(=O)(=O)c2ccc(Cl)s2)cc(OC)c1
inactive: Potency [1] | Potency [2] | Potency [3]

COC1=C/C(=C/c2c(N)n3nc(-c4ccc(C)cc4)sc3nc2=O)C=CC1=O
inactive: Potency [1] | Potency [2] | Potency [3]

CCCCn1c(N)c(N(CCOC)C(=O)c2ccc(-c3ccc(C(C)=O)cc3)o2)c(=O)[nH]c1=O
inactive: Potency [1] | Potency [2] | Potency [3]

CCc1nc2c(OCc3ccc(C(=O)OC)cc3)cccn2c1N(C)C(=O)c1ccc(OC)cc1
inactive: Potency [1] | activation [2] -6.93% [at 17.1 µM, percent relative to cAMP agonist control] | activity change, negative = inhibition [3] 5.67% [at 30.8 µM]

Cc1ccccc1C(=O)Nc1ccccc1N1CCCCC1
inactive: Potency [1] | Potency [2] | Potency [3]

O=C1C(O)=C(O)C(=O)c2ccccc21
inactive: Potency [1] | Potency [2] | Potency [3]

Cc1cc(NC2=CC(=O)C(=O)c3ccccc32)no1
inactive: Potency [1] | Potency [2] | Potency [3]

Cc1ccc(SCc2cc(=O)c3c(=O)n(-c4ccccc4)[nH]c3[nH]2)cc1
inactive: Potency [1] | Potency [2] | Potency [3]

CCOc1ccccc1NC(=O)C1COc2ccccc2O1 (centres undefined)
inactive: Potency [1] | Potency [2] | Potency [3]

Cc1ccc(C)c(NC(=O)CN(C)C(=O)c2ccccc2Cc2ccccc2)c1
inactive: Potency [1] | Potency [2] | Potency [3]

Cc1oc2ccc(O)c(CN3CCCCC3)c2c1C(=O)Nc1cccc(C(F)(F)F)c1
inactive: Potency [1] | Potency [2] | Potency [3]

O=C(Cc1c(Sc2ccccc2)c2ccccc2n1Cc1ccccc1)NCCO
inactive: Potency [1] | Potency [2] | Potency [3]

N#Cc1c(-c2ccc(Cl)cc2)cc(-c2cccs2)nc1SCC(=O)O
inactive: Potency [1] | Potency [2] | Potency [3]

COc1ccc(-c2nc3ccccc3nc2-c2ccccc2)cc1
inactive: Potency [1] | Potency [2] | Potency [3]

Cc1ccc(/C=C2/SC(=S)N(c3ccc(S(=O)(=O)Nc4nccs4)cc3)C2=O)cc1
inactive: Potency [1] | Potency [2] | Potency [3]

COc1ccc(C)cc1NC(=O)c1ccc2c(SCC(=O)O)c3c(nc2c1)CCCC3
inactive: Potency [1] | Potency [2] | Potency [3]

O=S(=O)(Nc1ccccc1-c1ccccc1)c1ccccc1
inactive: Potency [1] | Potency [2] | Potency [3] | Potency [4]

Cc1cc(Br)c2c(c1)[C@](O)(c1cn(C)c3ccccc13)C(=O)N2C
inactive: Potency [1] | activation [2] 1.9% [at 17.1 µM, percent relative to cAMP agonist control] | activity change, negative = inhibition [3] -15.6% [at 30.8 µM] | activation [4] 24.7% [at 30.8 µM]

CCc1cc(=O)oc2cc(C)cc(OCC(=O)N[C@@H](CSCc3ccccc3)C(=O)O)c12
inactive: Potency [1] | Potency [2] | Potency [3] | Potency [4]

O=C(Cc1ccc(Br)c2ccccc12)N/N=C/c1ccccn1
inactive: Potency [1] | Potency [2] | Potency [3] | Potency [4]

CN(CC(=O)Nc1ccccc1Cl)C(=O)c1ccc(Cl)c(S(=O)(=O)N2CCCCCC2)c1
inactive: Potency [1] | Potency [2] | Potency [3] | Potency [4]

CCCCc1ccc(NC(=O)CN2C(=O)C3CCCCC3C2=O)cc1 (centres undefined)
inactive: Potency [1] | Potency [2] | Potency [3] | Potency [4]

CCOc1ccc(NC(=NCc2ccc3c(c2)OCO3)SC2CC(=O)N(c3ccc(C(=O)O)cc3)C2=O)cc1 (centres undefined)
inactive: Potency [1] | Potency [2] | Potency [3] | Potency [4]

O=C(NCCc1ccccc1)c1cccc(NC(=O)c2ccccc2)c1
inactive: Potency [1] | Potency [2] | Potency [3] | Potency [4]

O=C1C(=Cc2cn(-c3ccccc3)nc2-c2ccc(OCc3ccc(Cl)cc3)cc2)SC(=S)N1CCS(=O)(=O)O
active: Potency [4] 50.1 µM
inactive: Potency [1] | Potency [2] | Potency [3]

COc1ccc(/C=C/C(=O)c2ccccc2)c(OC)c1
inactive: Potency [1] | activation [2] 0.603% [at 17.1 µM, percent relative to cAMP agonist control] | activity change, negative = inhibition [3] -16.1% [at 30.8 µM] | activation [4] -1.52% [at 30.8 µM]

Cc1noc(C)c1COc1ccccc1C(=O)N(C)Cc1ccc(C(C)(C)C)cc1
inactive: Potency [1] | Potency [2] | Potency [3] | Potency [4]

CCCCC[C@H](C)N1C[C@H](COCc2ccccc2)Oc2cc(N3CCC[C@H]3C(N)=O)ccc2S1(=O)=O
inactive: Potency [1] | Potency [2] | Potency [3] | Potency [4]

O=C(COC(=O)c1c2c(nc3ccccc13)/C(=C\c1ccco1)CC2)NC1CCCC1
inactive: Potency [1] | Potency [2] | Potency [3] | Potency [4]

O=S(=O)(Nc1nccs1)c1ccc(Nc2nnc(-c3ccccc3)c3ccccc23)cc1
inactive: Potency [1] | activation [2] 2.79% [at 17.1 µM, percent relative to cAMP agonist control] | activity change, negative = inhibition [3] 3.85% [at 30.8 µM] | activation [4] 17.5% [at 30.8 µM]

CC(C)=CCC[C@H](C)C[C@@H]1Cc2[nH][nH]c(=O)c2[C@H](c2ccc(F)cc2)O1
inactive: Potency [1] | Potency [2] | Potency [3] | Potency [4]

Cc1c(C(=O)N2CCCC2)oc2ccc(Br)cc12
inactive: Potency [1] | Potency [2] | Potency [3] | Potency [4]

O=C(O)c1ccccc1-c1ccccc1C(=O)Nc1ccc2c(c1)oc(=O)c1ccccc12
inactive: Potency [1] | Potency [2] | Potency [3] | Potency [4]

O=C1[C@H](Cc2ccccc2)NCC=CC[C@@H](c2ccc(Cl)cc2)N1Cc1ccc(Cl)cc1
inactive: Potency [1] | Potency [2] | Potency [3] | Potency [4]

Cc1cccc(OC(=O)Nc2ccc(C(=O)O)c(O)c2)c1
inactive: Potency [1] | activation [2] -3.1% [at 17.1 µM, percent relative to cAMP agonist control] | activity change, negative = inhibition [3] -25.7% [at 30.8 µM] | activation [4] -3.96% [at 30.8 µM]

Cn1c(=O)c2c(nc(NCCc3ccccc3)n2CC(=O)NCCc2ccccc2)n(C)c1=O
inactive: Potency [1] | Potency [2] | Potency [3] | Potency [4]

COc1cc(/C=C2\SC(=S)N(NC(=O)c3ccc(O)c(OC)c3)C2=O)ccc1O
inactive: Potency [1] | Potency [2] | Potency [3] | Potency [4]

COc1ccccc1N1C(=O)C2C(C(=O)c3ccccc3)=NN(c3ccc(Br)cc3)C2C1=O (centres undefined)
inactive: Potency [1] | Potency [2] | Potency [3] | Potency [4]
